In PubChem BioAssay (NCI):
About 83,000 compounds went through this panel and 20% of them were active in at least one assay; those are over-represented in the sample as a whole.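 For each line, cells grew in 96-well plates with the test compound present at a single concentration for 48 hours.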 Values without a mark were called inactive. Calls of active or inactive are those of the source. The calls were made as follows: active = growth percent below 10; inactive = the rest.

Legend:
Assay in all cases: NCI-60 one-dose screen, 48 h (100 = growth as untreated, 0 = no growth, -100 = all killed)
Details in all cases: 10 µM unless noted
K-562 leukemia = tested on: K-562 leukemia
MALME-3M melanoma = tested on: MALME-3M melanoma
MDA-MB-231 breast = tested on: MDA-MB-231 breast
RXF 393 renal = tested on: RXF 393 renal
SF-268 CNS = tested on: SF-268 CNS
SF-295 CNS = tested on: SF-295 CNS
SF-539 CNS = tested on: SF-539 CNS
UACC-257 melanoma = tested on: UACC-257 melanoma
HCT-15 colon = tested on: HCT-15 colon
M14 melanoma = tested on: M14 melanoma

SMILES | growth (K-562 leukemia) | growth (MALME-3M melanoma) | growth (MDA-MB-231 breast) | growth (RXF 393 renal) | growth (SF-268 CNS) | growth (SF-295 CNS) | growth (SF-539 CNS) | growth (UACC-257 melanoma) | growth (HCT-15 colon) | growth (M14 melanoma)
CN(C)c1ccc(/C=c2\sc3nc4ccccc4n3c2=O)cc1 | 96.8% | 101% | 91.2% | 117% | 109% | 109% | 96.5% | 117% | 107% | 
CSc1ccc2c(c1)N(C(=O)/C(C#N)=C/c1c[nH]c3ccccc13)c1ccccc1S2 | 16.4% | 55.7% | 53.2% | 38.8% | 55.8% | 15% | 7.54% (active) | 57% | 27.3% | 29.5%
Oc1c(Cl)cc(Cl)c2ccc(CN3CCCCC3)nc12 | 21.9% | 31.4% | 40.4% | 78.2% | 41.9% | 26.5% | 29.1% | 43.1% | 26.7% | 8.72% (active)
C/C(=N\NC(N)=O)c1c(O)sc(=O)[nH]c1=O | 105% | 97.5% | 102% | 107% | 104% | 96.3% | 94.6% | 96.5% | 97.1% | 
COc1cc(/C=C/C(=O)c2ccc(F)cc2)ccc1Oc1nc(NCCO)nc(N2CCOCC2)n1 | 6.99% (active) | 78.8% | 86.7% | 108% | 81% | 93.2% | 88.2% | 98.3% | 39.2% | 84%
CS(=O)(=O)c1ccc(-c2nc3ccccn3c2/C=N/Nc2nc(-c3ccc(Br)cc3)cs2)cc1 | 86.1% | 128% | 105% | 99.7% | 108% | 102% | 105% | 122% | 92.6% | 112%
Cn1c(SCC(=O)c2cccs2)nc2ccccc2c1=O | 78.5% | 102% | 88.2% | 107% | 92.7% | 107% | 94.6% | 93.4% | 91.1% | 97.8%
CC(=O)Nc1cc(F)cc(-c2ccc3[nH]cc(-c4ccccc4)c3n2)c1 | 0.935% (active) | -14.3% (active) | -3.42% (active) | -11.8% (active) | 41.3% | -42.9% (active) | -28.5% (active) | -29.3% (active) | -60.8% (active) | -14.8% (active)
O=C(CCN1C(=O)/C(=C/c2ccccc2)SC1=S)N1CCOCC1 | 43.1% | 72.9% | 75.9% | 77.1% | 97.7% | 98.1% | 91.8% | 91.4% | 53.7% | 76.8%
CS(=O)(=O)c1ccc(-n2cc(/C=C/C(=O)c3ccc(NC(=O)CO[N+](=O)[O-])cc3)c(-c3ccc(Cl)cc3)n2)cc1 | 119% | 100% | 79.5% | 86.8% | 111% | 91.2% | 92.7% | 97.1% | 96.2% | 91.6%
O=C(CSc1nnc(-c2ccc3nc(-c4ccc(Cl)cc4)[nH]c3c2)o1)Nc1ccc(C(=O)/C=C/c2ccc(Cl)cc2)cc1 | 81.4% | 102% | 90.6% | 104% | 99.9% | 93% | 84.3% | 107% | 89.8% | 102%
CN(C)CCCNc1c2ccc(Cl)cc2nc2c1oc1ccccc12 | 3.28% (active) | 14.6% | -17.5% (active) | -68.1% (active) | 23% | -25.1% (active) | -68.7% (active) | 32% | -20.6% (active) | 15.5%
Cc1cccc2sc(/N=C(\N)C(Cl)(Cl)Cl)nc12 | 100% | 102% | 96.2% | 120% | 94.5% | 94.4% | 99.4% | 104% | 102% | 101%
CS(=O)(=O)c1ccc(-c2nc3ccccn3c2/C=N/Nc2nc(-c3ccc(Cl)cc3)cs2)cc1 | 78.6% | 127% | 106% | 98.8% | 110% | 98.8% | 105% | 107% | 94.2% | 107%
CN(C)S(=O)(=O)c1oc(-c2ccccc2)nc1C#N | 5.64% (active) | -23.6% (active) | 52.2% | 39% | 116% | 99.3% | 84.4% | 103% | -11.6% (active) | 
COc1ccc(CNS(=O)(=O)/N=C2\NC(=O)NC2=C(Cl)Cl)cc1 | 13% | 76% | 22.1% | 39.6% | 59.6% | -22.9% (active) | -6.36% (active) | 54.4% | 56.1% | 25.2%
COc1ccc(-n2c(SCC(=O)Nc3ccc(-c4nc5ccccc5[nH]4)cc3)nc3ccccc3c2=O)cc1 | 5.98% (active) | -57.3% (active) | 29% | -39.1% (active) | 42.6% | 16.2% | -77.3% (active) | 45.3% | -11% (active) | 
Cc1sc2nc(NCc3ccccc3Cl)[nH]c(=O)c2c1C | 54.8% | 100% | 73% | 94.3% | 87.6% | 80.2% | 77.7% | 106% | 47.3% | 
O=c1/c(=C\c2ccc(-c3ccccc3)o2)sc2nc(-c3ccccc3)nn12 | 102% | 102% | 97.9% | 115% | 96.8% | 105% | 105% | 106% | 91.8% | 100%
COc1ccc(-c2nc3ccc(-c4nnc(SCC(=O)Nc5ccc(C(C)=O)cc5)o4)cc3[nH]2)cc1 | 85.6% | 87.8% | 94.7% | 122% | 104% | 97.5% | 81.6% | 124% | 100% | 
CSCCC(C(=O)O)N1C(=O)/C(=C/c2ccc(O)c(O)c2)SC1=S (stereo not given) | 109% | 101% | 97.1% | 125% | 97.6% | 96.5% | 95.7% | 104% | 100% | 101%

SMILES | growth (K-562 leukemia) | growth (MALME-3M melanoma) | growth (MDA-MB-231 breast) | growth (RXF 393 renal) | growth (SF-268 CNS) | growth (SF-295 CNS) | growth (SF-539 CNS) | growth (UACC-257 melanoma) | growth (HCT-15 colon) | growth (M14 melanoma)
COc1cc(-c2nc3ccc(-c4nnc(SCC(=O)Nc5ccc(C(=O)/C=C/c6ccc(Cl)cc6)cc5)o4)cc3[nH]2)cc(OC)c1OC | 83.8% | 101% | 91.6% | 112% | 99.2% | 97.7% | 74.7% | 112% | 86.9% | 105%
N#Cc1nc(-c2ccccc2)oc1N1CC[C@@H](CO)C1 | 96% | 110% | 99.1% | 118% | 105% | 97.1% | 102% | 110% | 100% | 103%
Cn1c(SCC(=O)Nc2ccc(-c3nc4ccc([N+](=O)[O-])cc4[nH]3)cc2)nc2ccccc2c1=O | 93.6% | 87.3% | 78.5% | 73.1% | 83.3% | 77.1% | 78.1% | 87.3% | 78.2% | 96.3%
COc1ccc(/C=N/Nc2ccnc3cc(Cl)ccc23)cc1Cl | -52.8% (active) | -78.5% (active) | -71.3% (active) | -58% (active) | -64.7% (active) | -53.1% (active) | -90.4% (active) | -84.4% (active) | -20.4% (active) | -84.5% (active)
Cn1ccnc1C(=O)/C=C/c1ccc(NC(=O)Nc2ccccc2)cc1 | 7.81% (active) | 69.6% | -2.86% (active) | -5.31% (active) | 3.22% (active) | 3.79% (active) | -29.5% (active) | 80% | 12.4% | 24.8%
COc1ccc(Cc2nn(CC(=O)N/N=C/c3ccc(Cl)cc3)c(=O)c3c(C)noc23)cc1 | 96.3% | 95% | 76.2% | 77.7% | 83.9% | 69.3% | 58.7% | 90.9% | 88.3% | 89.9%
COc1ccc(/C=N/NC(=O)c2[nH]c3ccc(Br)cc3c2-c2ccccc2)s1 | 10.8% | 55.5% | 3.89% (active) | 80.9% | 39.7% | 15.6% | 1.16% (active) | 47% | 12% | 6.17% (active)
O=C1Nc2cc(Cl)ccc2/C1=C\c1ccc(OCc2ccc(Br)cc2F)cc1 | 3.55% (active) | -66.9% (active) | -2.27% (active) | -67.3% (active) | -11.9% (active) | -83.2% (active) | -87.9% (active) | 8.13% (active) | 6.12% (active) | 
CCOC(=O)c1csc(NC(=O)CSc2nc3sc4c(c3c(=O)n2-c2ccc(Cl)cc2)CCCC4)n1 | 93.4% | 104% | 94.6% | 100% | 89% | 91.9% | 104% | 100% | 97.7% | 93.1%
N[C@@H](Cc1cn(-c2c3ccccc3nc3ccccc23)nn1)C(=O)O | 88% | 103% | 97.4% | 114% | 101% | 105% | 90.8% | 106% | 85.4% | 107%
Cc1cc(C(=O)Nc2sc3c(c2C(N)=O)CCC(=O)C3)ccc1OCCN1CCCCC1 | 53.2% | 102% | 101% | 112% | 99.4% | 113% | 94.2% | 107% | 83.3% | 108%
OC1CCc2c(-c3ccc4ncnc(N5CCc6cc(F)c(Cl)cc65)c4c3)cncc21 (stereo not given) | 60.9% | 64.5% | 40.2% | 8.06% (active) | 43.3% | 54% | 53.7% | 89.4% | 41.1% | 74.4%
COc1cc(/C=C/C(=O)c2cc(OC)c(OC)c(OC)c2)ccc1Oc1nc(NCCO)nc(N2CCOCC2)n1 | 8.97% (active) | 29% | 19.4% | -25.7% (active) | 9.81% (active) | 12.6% | -5.48% (active) | 47.8% | -9.13% (active) | -19.1% (active)
N#Cc1c(-c2ccc(Cl)cc2)nc(SCc2ccc([N+](=O)[O-])cc2)nc1N1CCNCC1 | -32.2% (active) | 48.4% | -77.7% (active) | -4.17% (active) | 35.3% | 78.9% | -23% (active) | 43.5% | 1.91% (active) | 
CCCC(=O)NC(c1cccnc1)c1cc(C)c2cccnc2c1O (stereo not given) | 22.6% | 53.1% | 35.5% | 81.9% | 42.1% | 32.3% | 23.3% | 20.9% | 24.2% | 
CC(C)(C)Nc1nc2c(OCCc3ccccc3)cccn2c1-c1cccc(F)c1 | 1.65% (active) | -10.8% (active) | -40.9% (active) | -43% (active) | 18.8% | -38.2% (active) | -62.6% (active) | 1.34% (active) | -60.2% (active) | 
CC(O)C(NC(=O)C1CCCN1C(=O)CNC(=O)C1CC(=O)NCC(=O)NC(Cc2c[nH]c3ccccc23)C(=O)NC(Cc2ccc(O)cc2)C(=O)NCC(=O)NC(CO)C(=O)NC(CCC(N)=O)C(=O)NC(Cc2c[nH]c3ccccc23)C(=O)N1)C(=O)NCC(=O)NC(CCC(N)=O)C(=O)NC(CCCNC(=N)N)C(=O)NC(CC(=O)O)C(=O)O (stereo not given) | 94.9% | 95.5% | 98.6% | 116% | 103% | 102% | 96% | 102% | 99.5% | 
CCN1CCN(S(=O)(=O)c2oc(-c3ccc(Cl)cc3)nc2C#N)CC1 |  | -53.6% (active) | 26.7% | -60.2% (active) | 112% | 108% | 53.1% | 89.9% | -35.5% (active) | -50.6% (active)
COc1cc(OC)c(S(=O)(=O)NNC(=O)c2ccncc2)cc1C(=O)/C=C/c1ccc(C)cc1 | 27.3% | 95.5% | 67.4% | 82.9% | 60.9% | 107% | 65.3% | 99.6% | 85.3% | 
Nc1cc(-c2c[nH]c3ccc(Cl)cc23)nc2cc(-c3c[nH]c4ccc(Cl)cc34)nn12 | 4.93% (active) | 90.6% | 49.3% | 75% | 54% | 33.6% | 65.5% | 83.9% | 11.1% | 
COc1ccc(C(=O)/C=C/c2ccc(OCc3ccc(Cl)cc3)c(OC)c2)cc1OC | 23.9% | 82.3% | 57.7% | 96.2% | 78.7% | 68.3% | 71.8% | 83.5% | 34.2% | 
